Assay outcomes (PubChem)
Shown are actives, neighbours in structure and some others; about 6.7% of the full set was active somewhere.
T cruzi growth-1: inhibitors of T. cruzi proliferation. T. cruzi beta-gal in NIH3T3, GalScreen luminescence, 90 h. 77,000 tested, 5.9% active. inhibition, % at 8.34 µM;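 active = mean inhibition above about 93%, with at least 55% of replicates each passing it, limit read from the data, passing the limit was not always enough; inconclusive = only one of those two conditions holds; inactive = neither condition holds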
Pf Dd2 growth: inhibitors of Plasmodium falciparum Dd2 growth | P. falciparum Dd2 growth, SYBR Green, 72 h; stronger effect = lower value | activity change, % at 10 µM | 94,000 tested, 2.3% active; in the data active = activity change below about -80%; inconclusive = no clear call, values can overlap the other calls
C diff HTS: blocks growth of Clostridium difficile; Clostridium difficile clinical isolate growth, OD600, 24 h; stronger effect = lower value; growth activity, negative = inhibition, % at 16 µg/mL (by protocol); 86,000 tested, 0.25% active; AID 1259249;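 active = mean growth activity at or below -80% and every replicate also at or below -80%; inconclusive = mean at or below -80% but some replicate above -80%; inactive = mean growth activity above -80%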;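 note: 0% = DMSO wells and -100% = levofloxacin 16 µg/mL wells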
T cruzi growth-2: Trypanosoma cruzi proliferation inhibition | shares compounds with T cruzi growth-1 | T. cruzi beta-gal in NIH3T3, GalScreen luminescence, 90 h | inhibition, % at 8.35 µM | 5,600 tested, 72% active | AID 651739;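 active = mean replicate inhibition above about 95% and at least 55% of replicates individually reaching it, limit read from the data; inconclusive = only one of the two criteria is met; inactive = neither criterion is met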
T cruzi growth-3: blocks T. cruzi growth in NIH3T3 host cells; shares compounds with T cruzi growth-1; T. cruzi beta-gal in NIH3T3, GalScreen luminescence, 90 h; inhibition, % at 2.09 µM; 5,600 tested, 21% active; AID 651740;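 active = mean inhibition above about 95%, with at least 55% of replicates also reaching it, limit read from the data; inconclusive = meets just one of the two conditions; inactive = meets neither condition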;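 note: plate controls were neutral control median for no effect and positive control median for full effect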
NIH3T3 tox: NIH/3T3 (mouse) viability loss; shares compounds with T cruzi growth-1; NIH/3T3 viability, CellTiter-Glo ATP luminescence, 90 h; cytotoxicity (signal decrease), % at 8.35 µM; 5,600 tested, 14% active; AID 651742;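 active = mean signal decrease across replicates above about 35% based on untreated-well scatter, with enough replicates individually passing, limit read from the data; inconclusive = no rule stated though some were filed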;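 note: 0% = median of neutral control wells and 100% = median of positive control wells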
3T3 cytotox 2: kills mouse NIH/3T3 fibroblasts. 5,600 tested, 56% active. inhibition, % at 24.9 µM. shares compounds with T cruzi growth-1. NIH/3T3 viability, CellTiter-Glo ATP luminescence, 90 h;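 active = mean loss of cell viability signal at or above a set limit, and enough replicates individually reaching it; inconclusive = meets only the mean limit or only the replicate share; inactive = meets neither condition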;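 note: 0% = median of neutral control wells and 100% = median of positive control wells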
* = called active by the depositor; ! = not active in a repeat.

What do the screens show for `C[C@@H]1CCCCO[C@H](CN(C)C(=O)Nc2cccc3ccccc23)[C@H](C)CN([C@H](C)CO)C(=O)c2cc(NS(=O)(=O)c3ccccc3)ccc2O1`?
Pf Dd2 growth: -79

What do the screens show for `C/C=C/c1ccc([C@@H]2[C@@H](C#N)N(c3ncc(CC)s3)[C@H]2CO)cc1`?
T cruzi growth-1: 102*; Pf Dd2 growth: 30; C diff HTS: 16; T cruzi growth-2: 96*; T cruzi growth-3: 17; NIH3T3 tox: 2; 3T3 cytotox 2: 53*

How did CCCNC(=O)N(C)C[C@@H]1Oc2ncc(/C=C/c3ccccc3)cc2C(=O)N([C@@H](C)CO)C[C@H]1C do in these assays?
T cruzi growth-1: 103*; Pf Dd2 growth: -26; C diff HTS: 10; T cruzi growth-2: 98*; T cruzi growth-3: 36; NIH3T3 tox: -4; 3T3 cytotox 2: 4

How did CNC[C@H]1Oc2ccc(NC(=O)NC(C)C)cc2CC(=O)N([C@H](C)CO)C[C@@H]1C do in these assays?
T cruzi growth-1: 7; Pf Dd2 growth: -22; C diff HTS: -1

How did O=C(Nc1ccc(F)cc1)N1CCCCN2[C@H](CO)[C@H](c3ccc(C#Cc4ccccn4)cc3)[C@H]2C1 do in these assays?
T cruzi growth-1: 80; Pf Dd2 growth: -69; C diff HTS: -7

Results for COc1ccc(S(=O)(=O)Nc2ccc3c(c2)C(=O)N([C@H](C)CO)C[C@@H](C)[C@H](CN(C)Cc2ccc(C(=O)Nc4ccccc4N)cc2)O3)cc1 ?
T cruzi growth-1: 40; Pf Dd2 growth: -4; C diff HTS: -2

Results for CC(C)(O)C#Cc1ccc([C@H]2[C@H](CO)N3CCCCN(C(=O)c4ccc(F)cc4)C[C@@H]23)cc1 ?
T cruzi growth-1: 122*; Pf Dd2 growth: -94*; C diff HTS: 12; T cruzi growth-2: inconclusive; T cruzi growth-3: -11; NIH3T3 tox: 13; 3T3 cytotox 2: 20

Results for O=C(Nc1cc(F)ccc1F)N1CCCCN2[C@H](CO)[C@@H](c3ccc(-c4cccnc4)cc3)[C@H]2C1 ?
T cruzi growth-1: 61; Pf Dd2 growth: -26; C diff HTS: -10

Results for CCC(=O)N(C)C[C@H]1Oc2cc(C#CCC(C)C)ccc2S(=O)(=O)N([C@@H](C)CO)C[C@@H]1C ?
T cruzi growth-1: 87; Pf Dd2 growth: -23; C diff HTS: -14

Results for N#Cc1cccc(-c2ccc([C@@H]3[C@@H](CO)N4CCCCN(C(=O)Nc5ccccc5)C[C@@H]34)cc2)c1 ?
T cruzi growth-1: 108*; Pf Dd2 growth: 0; C diff HTS: 16; T cruzi growth-2: 107*; T cruzi growth-3: 70; NIH3T3 tox: 42*; 3T3 cytotox 2: 93*

How did COc1ccc(NC(=O)N(C)C[C@@H]2Oc3ccc(NC(=O)Nc4ccc5c(c4)OCO5)cc3C(=O)N([C@@H](C)CO)C[C@H]2C)cc1 do in these assays?
T cruzi growth-1: 3; Pf Dd2 growth: 0

What do the screens show for `Cc1cc(C(=O)Nc2cccc3c2O[C@H](CN(C)C(=O)Nc2ccc(F)cc2)[C@H](C)CN([C@@H](C)CO)C3=O)n(C)n1`?
T cruzi growth-1: 32; Pf Dd2 growth: -20; C diff HTS: 0

What do the screens show for `CC(C)NC(=O)Nc1ccc2c(c1)C(=O)N([C@@H](C)CO)C[C@@H](C)[C@@H](CN(C)Cc1ccccc1)OCCCC[C@H](C)O2`?
T cruzi growth-1: 103*; Pf Dd2 growth: -41; C diff HTS: -8; T cruzi growth-2: 39; T cruzi growth-3: 10; NIH3T3 tox: 14; 3T3 cytotox 2: 9

Results for COc1ccc(C#Cc2ccc([C@H]3[C@H](CO)N4CCCCN(C(=O)Nc5cccc(F)c5)C[C@@H]34)cc2)cc1 ?
T cruzi growth-1: 72; Pf Dd2 growth: -64; C diff HTS: -79

How did COc1ccc(NC(=O)N(C)C[C@H]2OCCCC[C@@H](C)Oc3ccc(NC(=O)Nc4ccc(F)cc4)cc3C(=O)N([C@H](C)CO)C[C@H]2C)cc1 do in these assays?
T cruzi growth-1: 100*; Pf Dd2 growth: inconclusive; C diff HTS: 2; T cruzi growth-2: 112*; T cruzi growth-3: 40; NIH3T3 tox: -2; 3T3 cytotox 2: -5

What do the screens show for `COC(=O)c1c(CC[C@@H](CO)NC(=O)N[C@H](Cc2ccccc2)Cn2cc(-c3ccccn3)nn2)oc(C(C)=O)c1C(=O)OC`?
C diff HTS: 2

How did C[C@H](CO)N1C[C@H](C)[C@H](CN(C)CC2CCCCC2)Oc2ccc(NC(=O)Cn3cnnn3)cc2CC1=O do in these assays?
T cruzi growth-1: 43; Pf Dd2 growth: -1; C diff HTS: -1

How did CCN1[C@@H]2c3ccc(-c4cccc(F)c4)c(=O)n3C[C@@H]2[C@@H](CO)[C@@H]1C(=O)N[C@@H](C)c1ccccc1 do in these assays?
T cruzi growth-1: 102*; Pf Dd2 growth: -11; C diff HTS: 2; T cruzi growth-2: 25; T cruzi growth-3: 30; NIH3T3 tox: 1; 3T3 cytotox 2: 25*

What do the screens show for `COc1cccc(S(=O)(=O)N(C)C[C@H]2OCc3ccccc3-c3c(n(C)c4ccccc34)C(=O)N([C@H](C)CO)C[C@H]2C)c1`?
T cruzi growth-1: 0; Pf Dd2 growth: -43; C diff HTS: -1

What do the screens show for `CN(C)C(=O)c1ccc(-c2ccc3c(c2)[C@H]2[C@H](CCN2C(=O)C2CC2)[C@@H](CO)N3C)cc1`?
T cruzi growth-1: 102*; Pf Dd2 growth: -30; C diff HTS: 6; T cruzi growth-2: 101*; T cruzi growth-3: 99*; NIH3T3 tox: 14; 3T3 cytotox 2: 25

What do the screens show for `Cc1noc(C)c1S(=O)(=O)N(C)C[C@H]1Oc2ccc(NC(=O)Nc3ccc4c(c3)OCO4)cc2CC(=O)N([C@H](C)CO)C[C@@H]1C`?
T cruzi growth-1: 19; Pf Dd2 growth: -11; C diff HTS: -8

What do the screens show for `COc1ccc(S(=O)(=O)Nc2ccc3c(c2)C(=O)N([C@H](C)CO)C[C@@H](C)[C@H](CN(C)S(=O)(=O)c2ccc(OC)cc2)OCCCC[C@@H](C)O3)cc1`?
T cruzi growth-1: inconclusive; Pf Dd2 growth: -73; C diff HTS: 4; T cruzi growth-2: 102*; T cruzi growth-3: 63; NIH3T3 tox: 18; 3T3 cytotox 2: 12

Results for C[C@H]1CN([C@@H](C)CO)C(=O)c2cccc(NC(=O)c3ccc(-c4nccs4)cc3)c2O[C@H]1CN(C)C(=O)Nc1cccc2ccccc12 ?
T cruzi growth-1: -63; Pf Dd2 growth: 12; C diff HTS: -3

Results for COc1ccc(NC(=O)N(C)C[C@@H]2Oc3ccc(NS(=O)(=O)c4ccc(C)cc4)cc3CC(=O)N([C@@H](C)CO)C[C@@H]2C)cc1 ?
T cruzi growth-1: -9; Pf Dd2 growth: -2

How did O=C(C[C@@H]1CC[C@@H](NC(=O)c2ccc3c(c2)OCO3)[C@H](CO)O1)NC1Cc2ccccc2C1 do in these assays?
T cruzi growth-1: -6; Pf Dd2 growth: 14
